# The supplement of paper PMC4466140
# Tests used:
# Assay in all cases: SPOT peptide array binding signal intensity (averaged, normalized) (arbitrary units (background-subtracted, floor 0; scale differs between SH3 domains)); higher = stronger binding of the SH3 domain to the peptide
# AgAbp1 = molecular target: AgAbp1
# How it was run: (§1)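 Spot intensities were captured after detection with anti-GST antibody, an HRP-linked anti-mouse secondary and luminol, and quantified with Genespotter. The probes were GST-fused SH3 domains from four yeast species, produced in E. coli BL21(DE3), purified on glutathione Sepharose and incubated at 10 μg/ml overnight at 4°C on cellulose-bound synthetic 15-mer peptides with cysteines replaced by serines. Binding signal is the normalized, background-subtracted spot intensity averaged over replicates, and its arbitrary units differ between domains.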
# AgBbc1 = molecular target: AgBbc1
# How it was run: as §1
# AgBem1-D1 = molecular target: AgBem1-D1
# How it was run: as §1
# AgBzz1-D1 = molecular target: AgBzz1-D1
# How it was run: as §1
# AgBzz1-D2 = molecular target: AgBzz1-D2
# How it was run: as §1
# AgCyk3 = molecular target: AgCyk3
# How it was run: as §1
# AgFus1 = molecular target: AgFus1
# How it was run: as §1
# AgHof1 = molecular target: AgHof1
# How it was run: as §1
# AgHse1 = molecular target: AgHse1
# How it was run: as §1
# AgLsb1 = molecular target: AgLsb1
# How it was run: as §1
# AgLsb4 = molecular target: AgLsb4
# How it was run: as §1
# AgMyo5 = molecular target: AgMyo5
# How it was run: as §1
# AgNbp2 = molecular target: AgNbp2
# How it was run: as §1
# AgRvs167 = molecular target: AgRvs167
# How it was run: as §1
# AgSho1 = molecular target: AgSho1
# How it was run: as §1
# AgSla1-D1-D2 = molecular target: AgSla1-D1-D2
# How it was run: as §1
# AgSla1-D3 = molecular target: AgSla1-D3
# How it was run: as §1
# CaAbp1-D1 = molecular target: CaAbp1-D1
# How it was run: as §1
# CaAbp1-D2 = molecular target: CaAbp1-D2
# How it was run: as §1
# CaBbc1 = molecular target: CaBbc1
# How it was run: as §1
# CaBem1-D1 = molecular target: CaBem1-D1
# How it was run: as §1
# CaBzz1-D1 = molecular target: CaBzz1-D1
# How it was run: as §1
# CaBzz1-D2 = molecular target: CaBzz1-D2
# How it was run: as §1
# CaCyk3 = molecular target: CaCyk3
# How it was run: as §1
# CaFus1 = molecular target: CaFus1
# How it was run: as §1
# CaHof1 = molecular target: CaHof1
# How it was run: as §1
# CaHse1 = molecular target: CaHse1
# How it was run: as §1
# CaLsb1 = molecular target: CaLsb1
# How it was run: as §1
# CaLsb4 = molecular target: CaLsb4
# How it was run: as §1
# CaMyo5 = molecular target: CaMyo5
# How it was run: as §1
# CaNbp2 = molecular target: CaNbp2
# How it was run: as §1
# CaRvs167 = molecular target: CaRvs167
# How it was run: as §1
# CaRvs167-3 = molecular target: CaRvs167-3
# How it was run: as §1
# CaSho1 = molecular target: CaSho1
# How it was run: as §1
# CaSla1-D1-D2 = molecular target: CaSla1-D1-D2
# How it was run: as §1
# CaSla1-D3 = molecular target: CaSla1-D3
# How it was run: as §1
# ScAbp1 = molecular target: ScAbp1
# How it was run: as §1
# ScBbc1 = molecular target: ScBbc1
# How it was run: as §1
# ScBem1-D1 = molecular target: ScBem1-D1
# How it was run: as §1
# ScBzz1-D1 = molecular target: ScBzz1-D1
# How it was run: as §1
# ScBzz1-D2 = molecular target: ScBzz1-D2
# How it was run: as §1
# ScCyk3 = molecular target: ScCyk3
# How it was run: as §1
# ScFus1 = molecular target: ScFus1
# How it was run: as §1
# ScHof1 = molecular target: ScHof1
# How it was run: as §1
# ScHse1 = molecular target: ScHse1
# How it was run: as §1
# ScLsb1 = molecular target: ScLsb1
# How it was run: as §1
# ScLsb2 = molecular target: ScLsb2
# How it was run: as §1
# ScLsb3 = molecular target: ScLsb3
# How it was run: as §1
# ScLsb4 = molecular target: ScLsb4
# How it was run: as §1
# ScMyo3 = molecular target: ScMyo3
# How it was run: as §1
# ScMyo5 = molecular target: ScMyo5
# How it was run: as §1
# ScNbp2 = molecular target: ScNbp2
# How it was run: as §1
# ScPex13 = molecular target: ScPex13
# How it was run: as §1
# ScRvs167 = molecular target: ScRvs167
# How it was run: as §1
# ScSho1 = molecular target: ScSho1
# How it was run: as §1
# ScSla1-D1-D2 = molecular target: ScSla1-D1-D2
# How it was run: as §1
# ScSla1-D3 = molecular target: ScSla1-D3
# How it was run: as §1
# SpAbp1-D1 = molecular target: SpAbp1-D1
# How it was run: as §1
# SpBbc1 = molecular target: SpBbc1
# How it was run: as §1
# SpBzz1-D1 = molecular target: SpBzz1-D1
# How it was run: as §1
# SpBzz1-D2 = molecular target: SpBzz1-D2
# How it was run: as §1
# SpCyk3 = molecular target: SpCyk3
# How it was run: as §1
# SpHof1 = molecular target: SpHof1
# How it was run: as §1
# SpHof1-2 = molecular target: SpHof1-2
# How it was run: as §1
# SpHof1-3 = molecular target: SpHof1-3
# How it was run: as §1
# SpHse1 = molecular target: SpHse1
# How it was run: as §1
# SpLsb1 = molecular target: SpLsb1
# How it was run: as §1
# SpLsb4 = molecular target: SpLsb4
# How it was run: as §1
# SpMyo1 = molecular target: SpMyo1
# How it was run: as §1
# SpNbp2 = molecular target: SpNbp2
# How it was run: as §1
# SpPex13 = molecular target: SpPex13
# How it was run: as §1
# SpRvs167 = molecular target: SpRvs167
# How it was run: as §1
# SpSla1-D1-D2 = molecular target: SpSla1-D1-D2
# How it was run: as §1
# SpSla1-D3 = molecular target: SpSla1-D3
# How it was run: as §1
binder,measurement,setting,value
IHTRRPSSTSQYLIR,SPOT peptide array binding signal intensity,AgAbp1,235
same,SPOT peptide array binding signal intensity,AgBbc1,354
same,SPOT peptide array binding signal intensity,AgBem1-D1,254
same,SPOT peptide array binding signal intensity,AgBzz1-D1,73.5
same,SPOT peptide array binding signal intensity,AgBzz1-D2,58.5
same,SPOT peptide array binding signal intensity,AgCyk3,4
same,SPOT peptide array binding signal intensity,AgFus1,406
same,SPOT peptide array binding signal intensity,AgHof1,44.2
same,SPOT peptide array binding signal intensity,AgHse1,202
same,SPOT peptide array binding signal intensity,AgLsb1,242
same,SPOT peptide array binding signal intensity,AgLsb4,32
same,SPOT peptide array binding signal intensity,AgMyo5,194
same,SPOT peptide array binding signal intensity,AgNbp2,106
same,SPOT peptide array binding signal intensity,AgRvs167,1.33
same,SPOT peptide array binding signal intensity,AgSho1,22.5
same,SPOT peptide array binding signal intensity,AgSla1-D1-D2,44
same,SPOT peptide array binding signal intensity,AgSla1-D3,11.8
same,SPOT peptide array binding signal intensity,CaAbp1-D1,732
same,SPOT peptide array binding signal intensity,CaAbp1-D2,571
same,SPOT peptide array binding signal intensity,CaBbc1,415
same,SPOT peptide array binding signal intensity,CaBem1-D1,43
same,SPOT peptide array binding signal intensity,CaBzz1-D1,249
same,SPOT peptide array binding signal intensity,CaBzz1-D2,267
same,SPOT peptide array binding signal intensity,CaCyk3,17
same,SPOT peptide array binding signal intensity,CaFus1,699
same,SPOT peptide array binding signal intensity,CaHof1,0.5
same,SPOT peptide array binding signal intensity,CaHse1,110
same,SPOT peptide array binding signal intensity,CaLsb1,22
same,SPOT peptide array binding signal intensity,CaLsb4,150
same,SPOT peptide array binding signal intensity,CaMyo5,208
same,SPOT peptide array binding signal intensity,CaNbp2,94.5
same,SPOT peptide array binding signal intensity,CaRvs167,19.7
same,SPOT peptide array binding signal intensity,CaRvs167-3,69.5
same,SPOT peptide array binding signal intensity,CaSho1,369
same,SPOT peptide array binding signal intensity,CaSla1-D1-D2,126
same,SPOT peptide array binding signal intensity,CaSla1-D3,15.8
same,SPOT peptide array binding signal intensity,ScAbp1,97.5
same,SPOT peptide array binding signal intensity,ScBbc1,144
same,SPOT peptide array binding signal intensity,ScBem1-D1,40.5
same,SPOT peptide array binding signal intensity,ScBzz1-D1,50
same,SPOT peptide array binding signal intensity,ScBzz1-D2,50.5
same,SPOT peptide array binding signal intensity,ScCyk3,35
same,SPOT peptide array binding signal intensity,ScFus1,593
same,SPOT peptide array binding signal intensity,ScHof1,1
same,SPOT peptide array binding signal intensity,ScHse1,465
same,SPOT peptide array binding signal intensity,ScLsb1,3
same,SPOT peptide array binding signal intensity,ScLsb2,162
same,SPOT peptide array binding signal intensity,ScLsb3,158
same,SPOT peptide array binding signal intensity,ScLsb4,6.5
same,SPOT peptide array binding signal intensity,ScMyo3,82
same,SPOT peptide array binding signal intensity,ScMyo5,243
same,SPOT peptide array binding signal intensity,ScNbp2,267
same,SPOT peptide array binding signal intensity,ScPex13,10.8
same,SPOT peptide array binding signal intensity,ScRvs167,19.8
same,SPOT peptide array binding signal intensity,ScSho1,585
same,SPOT peptide array binding signal intensity,ScSla1-D1-D2,172
same,SPOT peptide array binding signal intensity,ScSla1-D3,14.5
same,SPOT peptide array binding signal intensity,SpAbp1-D1,826
same,SPOT peptide array binding signal intensity,SpBbc1,60
same,SPOT peptide array binding signal intensity,SpBzz1-D1,632
same,SPOT peptide array binding signal intensity,SpBzz1-D2,6.5
same,SPOT peptide array binding signal intensity,SpCyk3,10
same,SPOT peptide array binding signal intensity,SpHof1,51
same,SPOT peptide array binding signal intensity,SpHof1-2,10.5
same,SPOT peptide array binding signal intensity,SpHof1-3,669
same,SPOT peptide array binding signal intensity,SpHse1,352
same,SPOT peptide array binding signal intensity,SpLsb1,292
same,SPOT peptide array binding signal intensity,SpLsb4,138
same,SPOT peptide array binding signal intensity,SpMyo1,138
same,SPOT peptide array binding signal intensity,SpNbp2,96.5
same,SPOT peptide array binding signal intensity,SpPex13,10
same,SPOT peptide array binding signal intensity,SpRvs167,31.3
same,SPOT peptide array binding signal intensity,SpSla1-D1-D2,2
same,SPOT peptide array binding signal intensity,SpSla1-D3,6
